Compound activity deposited in PubChem by several laboratories.
SKKanGAS inh = S. pyogenes SKKanGAS growth inhibitors in kanamycin, primary screen, streptokinase expression inhibitor project, SKKanGAS strain, BacTiter-Glo luminescence; 6 h; inhibition, % at 7.5 µM; hit rate 1.3% among 300,000;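 active = mean replicate score, as percent of positive control median, at least 50; inconclusive = mean below 50 but one replicate at or above 50; inactive = mean and every replicate below 50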;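 note: strain carries kanamycin resistance gene driven by streptokinase promoter and grows in 40 µg/ml kanamycin; loss of luminescence reflects streptokinase promoter inhibition or plain growth inhibition; 0% = median of DMSO wells and 100% = positive control at its reference dose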
PolyA inhibitor = polyadenylation inhibitors in yeast reporter cells, primary screen, luminescence, S. cerevisiae | S. cerevisiae SKY197-pL101 polyadenylation reporter, beta-gal luminescence; efflux-impaired pdr1/pdr3 knockout yeast; score 100 = 6 SD above DMSO | activity score, % at 12 µM | hit rate 0.02% among 300,000 | AID 1875, 2009;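 active = lowest replicate activity score at least 50, where 100 means six control SD above control mean; inconclusive = lowest score under 50 but half or more replicates reach 50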;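 note: yeast exposed to compound for 9 h at 30 °C; higher score means more reporter readthrough which indicates perturbed polyadenylation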
Calb FLC = C. albicans growth inhibition with fluconazole, primary screen, CaCi-2 strain, Alamar Blue fluorescence; C. albicans CaCi-2 (fluconazole-resistant clinical isolate) + fluconazole, 48 h; AID 1979, 2009; hit rate 0.57% among 300,000; growth inhibition, % (concentration not given with the values);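 active = growth inhibition above about 58% in most replicates, limit read from the data, passing the limit was not always enough; inconclusive = exactly half the replicates above a set limit; inactive = most replicates below a set limit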;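 note: all wells also contain fluconazole at 8 µg/ml as a sub-toxic cotreatment; 0% = median of DMSO wells and 100% = median of geldanamycin control wells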
CR mimetic SO = reduction of superoxide in aged yeast, primary screen, HTS | superoxide response (% of plate mean), % at 10 µM | S. cerevisiae aged cells, superoxide DHE fluorescence; stronger effect = lower value | hit rate 0.18% among 330,000;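 active = superoxide response under a set limit, about three screen SD below normal, cut at about 65% in these data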;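 note: yeast aged for seven days with compound at 30 °C before DHE staining; 100% = average MFI of all compound-treated wells on the plate with controls excluded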
Platelet DG rel = inhibitors of platelet dense granule secretion, primary screen, cell-based, MLPCN, human platelets; human platelet-rich plasma, SFLLRN dense granule ATP release, luminescence; inhibition, %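 (compounds screened at 7.5 µM in platelet-rich plasma)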; hit rate 0.22% among 300,000; AID 1663, 2009;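 active = mean replicate score, as percent of positive control, at or above 50; inconclusive = mean below 50 but at least one replicate at or above 50; inactive = mean and every replicate below 50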
Active calls of the source: *; ? = inconclusive; . = no result shown. This is a sample that favours compounds with a hit; in the whole collection about 2% have one here.

SMILES	SKKanGAS inh	PolyA inhibitor	Calb FLC	CR mimetic SO	Platelet DG rel
CC(C)C[C@H](NC(=O)c1nc[nH]c1C(=O)N[C@@H](CC(C)C)C(=O)OC(C)(C)C)C(=O)OCc1ccccc1	57.9*	-6.8	14.0	90.0	-2.0
O=C1COc2ccc(C(=O)COc3ccc([N+](=O)[O-])cc3)cc2N1	-7.9	0.9	2.5	111.6	2.0
COc1ccc(C/C(O)=C(\C#N)c2nc3ccccc3s2)cc1	9.5	9.1	93.9*	116.5	-2.2
N/C(=N\OC(=O)c1ccccc1Cl)c1ccncc1	-3.5	-2.9	-38.0	122.8	-0.8
C#CCOCCOCCOCCNc1nc(N2CCN(C(=O)[C@H](Cc3cc4ccccc4[nH]3)n3cc([C@@H](N)C(C)CC)nn3)CC2)nc(N2CCN(C(=O)[C@H](Cc3cc4ccccc4[nH]3)n3cc([C@@H](N)CC(C)C)nn3)CC2)n1 (stereo partly specified)	4.2	13.7	12.7	90.0	3.5
Cc1ccc2nc(/C(C#N)=C\c3ccc([N+](=O)[O-])o3)[nH]c2c1	89.5*	.	70.6	153.4	8.6
O=C(NCCc1ccc(F)cc1)c1cc(-c2ccncc2)nc2ccccc12	-0.4	-16.9	6.7	.	6.3
O=C(Cc1ccc(Cl)cc1)NNC(=S)NC(=O)c1cccs1	81.9*	-18.6	109.0*	187.2	5.0
Cc1ccc(S(=O)(=O)N2CCc3ccccc3C2)cc1C	17.6	1.6	-1.7	96.8	-6.3
COc1cc(OC)cc(C(=O)Nc2nnc(NC(=S)Nc3ccccc3)s2)c1	51.8*	-16.6	8.3	109.3	-8.2
COc1ccc(-c2noc(N3CCCC(C(=O)Nc4cc(F)ccc4F)C3)n2)cc1 (stereo unspecified)	-9.7	-10.7	-0.6	91.5	-4.2
COc1ccc(C(=O)N2CCCCCC2)cc1S(=O)(=O)N1CCOCC1	-2.9	-7.7	-2.6	92.9	.
Cc1cc(C)n(-c2nc(SCC(=O)O)c3c4c(sc3n2)CCCC4)n1	57.4*	9.0	5.5	132.4	22.5
Cn1c2ccccc2c(=O)c2ccc(C#Cc3ccc(N)cc3)cc21	69.8*	9.0	-26.2	108.7	1.0
CCOc1ccc(OCC(=O)Nc2nccs2)cc1	-3.1	7.8	33.0	97.6	69.0*
Oc1c(CN2CCOCC2)cc(COCc2ccccc2)c2cccnc12	28.8	-44.3	82.6*	101.8	-26.6
CC(C)(C)OC(=O)N[C@@H](C(=O)OC(C)(C)C)c1ccccc1	.	.	.	86.3	.
CNC[C@@H](Cc1ccccc1)NC[C@@H](CC1CCCCC1)NCCCc1ccccc1	64.4*	6.9	79.1*	.	2.7
COc1ccccc1-c1nnc(NC(=O)c2ccc(S(=O)(=O)N(C)C)cc2)o1	30.6	-20.6	-5.3	89.9	-1.2
O=C(N/N=C/c1ccccc1O)c1ccc2c(c1)OCO2	104.7*	6.7	13.6	98.5	1.0
Cc1c(Cl)ccc2c(C(=O)Nc3cc(C(C)(C)C)on3)cc(-c3ccccn3)nc12	62.2*	-10.4	0.4	101.9	-4.6
O=C(Nc1nnc(-c2ccc3c(c2)CCCC3)o1)c1ccccc1	93.7*	2.5	87.6*	109.8	-1.9
CCC[C@@H]1C[C@@]1(CCC)[C@@H](NP(=O)(c1ccccc1)c1ccccc1)c1ccc(C(=O)OC)cc1	97.0*	4.2	16.5	100.4	1.8
COc1ccc(/C=C/C(=O)NCC(=O)N/N=C(/CCC(=O)O)c2ccccc2)cc1	9.1	-0.4	-7.3	100.7	6.9
CCOC(=O)c1ccc(CSc2nnc(N)s2)cc1	-23.5	-2.7	11.2	95.7	1.9
SMILES	SKKanGAS inh	PolyA inhibitor	Calb FLC	CR mimetic SO	Platelet DG rel
Cc1ccnc(Sc2ccc([N+](=O)[O-])cc2[N+](=O)[O-])n1	-1.2	-0.7	97.6*	95.3	0.0
Cc1ccc2nc(N/N=C/c3ccccc3F)nc(-c3ccccc3)c2c1	106.4*	2.4	-1.4	103.8	-10.8
CC12CCC(=O)N1C(C(=O)Nc1ccccc1N1CCCCC1)CS2 (stereo unspecified)	.	.	.	140.6	.
Cc1ccc(C(C)C)c(OCc2ccc(C(=O)N/N=C/c3ccc(O)cc3O)cc2)c1	86.7*	-0.5	1.4	93.8	-21.8
CCCCC(=O)NC(=S)NNC(=O)CCc1ccccc1	75.5*	-7.7	-5.6	101.8	-1.1
O=C(c1ccccc1)N1CCC(c2nc3c(nnn3Cc3ccccc3Cl)c(=O)[nH]2)CC1	-1.6	-7.4	-6.9	102.6	-1.0
C(=N\Nc1nc2ccccc2[nH]1)/c1ccccc1	14.9	2.5	-3.5	91.9	3.9
O=S(=O)(O)c1ccc(N=Nc2ccccc2)cc1	2.3	-6.9	-3.4	109.8	16.1
CC1Oc2ccccc2N(Cc2ccc(F)cc2)C1=O (stereo unspecified)	1.7	-8.2	0.6	101.9	6.2
CCOC(=O)c1c(N2CCCCC2)c2ccccc2[nH]c1=O	-0.4	-13.4	-19.0	96.0	70.1*
Cc1cc(O)c(/C=N/Nc2cccc(Cl)c2)c(=O)o1	-3.0	-29.4	-3.3	94.9	-1.5
CCc1csc(CNC(=O)C2CCC(=O)N(Cc3cccc(F)c3)C2)n1 (stereo unspecified)	0.6	-0.1	-6.5	96.1	-3.6
Cc1ccc(S(=O)(=O)NCc2ccccc2)cc1C(=O)N(C)CC(=O)Nc1c(Cl)cccc1Cl	1.1	-6.9	0.3	87.0	-6.3
O=C(O)c1ccc(-c2ncc[nH]2)cc1	-7.4	18.8	-9.4	120.1	0.8
CC(C)C[C@H](NC(=O)c1nc[nH]c1C(=O)NCC(=O)OC(C)(C)C)C(=O)OCc1ccccc1	10.9	28.1	-9.9	109.6	2.2
Clc1cccc(Cl)c1CSc1nnc(/C=C/c2ccccc2)o1	53.7*	-25.8	-0.9	109.5	6.1
CCc1cc(-c2n[nH]c(C)c2-c2ccccc2Cl)c(O)cc1OC	?	1.0	86.2*	98.6	13.2
Cc1cc(C)c(NC(=O)CSc2nnc(CNC(=O)c3ccco3)o2)c(C)c1	-3.3	-5.5	-0.4	108.5	-3.3
Cc1c(CCOC(=O)c2ccc(Cl)cc2Cl)sc[n+]1CC(=O)c1ccc(Br)cc1	.	.	.	105.5	.
COC(=O)c1[nH]c2ccc(Cl)cc2c1NC(=O)CN1CCc2cc(OC)c(OC)cc2C1	21.3	8.4	5.5	101.0	?
COc1ccc(NC(=O)CCCN2C(=O)CN(C)C2=O)cc1Cl	.	.	.	96.3	.
Oc1ccc(/C=N/NC(=S)Nc2cccnc2)cc1	-0.2	-0.7	-1.3	106.2	10.3
Cc1ccc(CNC(=O)CN(c2cccc([N+](=O)[O-])c2)S(=O)(=O)c2ccccc2)cc1	2.2	9.2	31.2	104.5	-5.2
Fc1ccccc1N=C1NN=C(c2ccccc2)CS1	66.7*	-16.0	0.0	119.2	3.4
O=C(Nc1ccc(C(=O)N2CCOCC2)cc1)c1cccc([N+](=O)[O-])c1	-1.1	10.4	-8.6	103.6	-6.1
Cc1ccc(S(=O)(=O)N(C)c2ccc3c(ncn3C)c2[N+](=O)[O-])cc1	-1.3	13.4	0.3	103.1	-0.6
Cc1ccc(C)c(N2CCN(C(=O)c3ccc(N4CCCC4=O)cc3)CC2)c1	-4.8	-4.0	1.6	85.8	-1.5
C=C1c2cccc(O)c2C(O)=C2C(=O)[C@]3(O)C(O)=C(C(N)=O)C(=O)[C@@H](N(C)C)[C@@H]3[C@@H](O)[C@H]12	106.3*	-18.4	-4.2	90.2	5.2
O=c1c2cc(-c3ccccc3)sc2nc2n1CCC2	49.6*	-14.9	-16.6	89.9	11.4
